Results published in the supplement of paper PMC12669032.
A number with no mark means an inactive call.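 How the source made its calls: active = AUC reduced over 20% with Padj below 0.05 in at least 2 of 3 replicates; inactive = otherwise.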

The compounds below were run on Bacteroides caccae (assay: growth AUC relative to DMSO control (median of replicates) (fraction); higher = more growth (less inhibition), active = hit call of the paper). Conditions: 20 µM; 24 h.
Method in brief: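 Gut bacterial monocultures in mGAM were treated with 20 µM compound (1% DMSO) and grown anaerobically at 37 °C in round-bottom 96-well plates from OD600 0.05. OD600 was read hourly for 24 h, with the minimum OD set to 0. Area under the growth curve was normalised to the plate median of solvent-only wells, or to row and column medians on the industrial chemical plate. Each value is the median of three biological replicates, each grown on a separate day.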

| SMILES | growth AUC |
| --- | --- |
| O=C(O)Cc1c(Cl)ccc(Cl)c1Cl | 1 |
| COc1cc(OC)c(Cl)cc1N | 0.994 |
| O=S(Cc1ccc(Cl)cc1)c1ccc(Cl)cc1 (centres undefined) | 0.961 |
| Cc1cc(C)c(C2=C(O)C3(CCCC3)OC2=O)c(C)c1 | 1.01 |
| CN(C)C(=O)c1cccnc1S(N)(=O)=O | 1.01 |
| CCCN(CCOc1c(Cl)cc(Cl)cc1Cl)C(N)=O | 0.899 |
| Cc1nn(C)c(OCC(=O)c2ccccc2)c1C(=O)c1ccc(Cl)cc1Cl | 0.955 |
| CC(C)(C)Nc1nc(N)nc(Cl)n1 | 0.991 |
| COC(=O)c1c(Cl)nn(C)c1S(=O)(=O)NC(=O)Nc1nc(OC)cc(OC)n1 | 1.04 |
| [S] | 0.954 |
| CCCCCCCCc1c(CC)nc2ncnn2c1N | 1.03 |
| Cn1cc(C(=O)Nc2ccccc2-c2cc(F)c(F)c(F)c2)c(C(F)F)n1 | 0.995 |
| CCCOc1nc2ccc(I)cc2c(=O)n1CCC | 0.995 |
| CNc1nc(NC(C)C)nc(SC)n1 | 1.04 |
| CC(C)(C)[C@@H](O)[C@@H](Cc1ccc(Cl)cc1)n1cncn1 (mixture of isomers) | 0.942 |
| Cc1ccc2c(c1)[C@H](Nc1nc(N)nc(C(C)F)n1)[C@@H](C)C2 (some centres undefined) | 1 |
| CCN(CC)c1nc(C)cc(=O)[nH]1 | 0.974 |
| Clc1ccc(C(c2ccccc2Cl)C(Cl)Cl)cc1 (centres undefined) | 1.01 |
| CSc1nc(NC2CC2)nc(NC(C)(C)C)n1 | 1.03 |
| CCc1cccc(C)c1N(C(=O)C(=O)O)[C@@H](C)C(=O)O | 0.993 |

| SMILES | growth AUC |
| --- | --- |
| CCNc1nc(NC(C)(C)C)[nH]c(=O)n1 | 0.937 |
| CC(C)N(C(=O)C(=O)O)c1ccccc1 | 1.01 |
| Cc1nn(C)c(F)c1C(=O)Nc1ccccc1C(C)CC(C)C (centres undefined) | 0.97 |
| CC(C)c1cc(Oc2ccccc2)cc(C(C)C)c1NC(=S)NC(C)(C)C | 0.984 |
| CCCCOCCOC(=O)COc1ccc(Cl)cc1Cl | 0.966 |
| CCOC(=O)C(C)Oc1ccc(Oc2nc3ccc(Cl)cc3o2)cc1 (racemic) | 0.973 |
| C/C=C/C(=O)Oc1c(C(C)CCCCCC)cc([N+](=O)[O-])cc1[N+](=O)[O-] (mixture of isomers) | 0.285 (active) |
| c1ccc2c(c1)Cc1ccccc1-2 | 1.02 |
| CC(C)(C)C(O)/C(=C\c1ccc(Cl)cc1)n1cncn1 (centres undefined) | 0.903 |
| Oc1ccccc1 | 0.963 |
| Cc1c(Br)c2ccc(F)cc2n1S(=O)(=O)c1ncn(S(=O)(=O)N(C)C)n1 | 1.05 |
| NC(Cn1cncn1)C(=O)O (centres undefined) | 0.985 |
| CCCCC(CC)COC(=O)COc1ccc(Cl)cc1C (centres undefined) | 0.995 |
| c1ccc(CNc2ncnc3nc[nH]c23)cc1 | 1.02 |
| CON=C(Cc1cccnc1)c1ccc(Cl)cc1Cl | 0.889 |
| COC(=O)Cc1cccc2ccccc12 | 1.01 |
| CC1(C)C(=O)Oc2ccc(OS(C)(=O)=O)cc21 | 1.05 |
| CN(C)c1ccc(N=NS(=O)(=O)[O-])cc1.[Na+] | 1.02 |
| CCOC(=O)Cn1c(=O)sc2cccc(Cl)c21 | 0.987 |
